ALDH1A1 inh – qHTS Assay for Inhibitors of Aldehyde Dehydrogenase 1 (ALDH1A1); Potency, µM (series often up to 75.3 µM), most hits filed as inhibitors; Purified ALDH1A1, NADH fluorescence, propionaldehyde substrate; Aldehyde dehydrogenase 1A1 (Homo sapiens), P00352; hit rate 7.3% among 220,000
Target sequence (P00352 whole entry, looked up): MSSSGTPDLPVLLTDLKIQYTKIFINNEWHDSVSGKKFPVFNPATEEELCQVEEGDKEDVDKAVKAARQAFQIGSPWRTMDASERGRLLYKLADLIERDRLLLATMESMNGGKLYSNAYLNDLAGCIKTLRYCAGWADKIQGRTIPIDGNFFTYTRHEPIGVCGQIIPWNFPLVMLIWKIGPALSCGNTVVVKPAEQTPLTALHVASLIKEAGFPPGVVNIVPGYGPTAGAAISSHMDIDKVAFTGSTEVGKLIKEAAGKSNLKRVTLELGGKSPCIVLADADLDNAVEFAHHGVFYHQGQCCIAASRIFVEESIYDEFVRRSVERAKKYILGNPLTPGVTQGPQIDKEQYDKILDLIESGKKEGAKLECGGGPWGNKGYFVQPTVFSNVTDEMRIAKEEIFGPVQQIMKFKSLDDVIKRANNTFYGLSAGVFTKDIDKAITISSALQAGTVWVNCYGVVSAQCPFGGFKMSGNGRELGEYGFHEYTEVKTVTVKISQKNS
HPGD inh – qHTS Assay for Inhibitors of HPGD (15-Hydroxyprostaglandin Dehydrogenase) | 15-hydroxyprostaglandin dehydrogenase [NAD(+)] (Homo sapiens), P15428 | purified HPGD, NADH fluorescence kinetic, PGE2 substrate | Potency, µM, usual class: inhibitors | hit rate 4.3% among 150,000 | AID 894, 2007
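20 nM HPGD preincubated 15 min at room temperature with compound in 50 mM Tris-HCl pH 8, 0.01% Tween 20. Started with 1 mM NAD+ and 30 uM prostaglandin E2; NADH fluorescence (360/450 nm) read 5 times over 30-s intervals, last minus first.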
ALOX12 inhib – qHTS Assay for Inhibitors of 12-hLO (12-human lipoxygenase); purified 12-hLO, xylenol orange hydroperoxide absorbance; Potency, µM (series often up to 57.1 µM), most hits filed as inhibitors; hit rate 0.12% among 150,000; AID 1452, 2008; active means well fitted inhibition curve with a large enough effect; inconclusive means small, poorly fitted or top-dose-only effect; further: nearly all actives have a fitted effect of over 55% in size
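Xylenol orange chromogenic assay: hydroperoxide from 12hLO oxidises Fe(II), giving red-shifted Fe(III)-XO absorbance. Conditions: 150 nM enzyme, 40 uM arachidonic acid, 25 mM Hepes pH 7.0, 0.01% Triton X-100, 30 min, room temperature.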
PNC assembly inh – High Content Assay for Compounds that inhibit the Assembly of the Perinucleolar Compartment | PC3M PTB-GFP, PNC prevalence imaging, 16 h; stronger effect = lower value | hit rate 3.1% among 140,000 | activity change (PNC), negative = inhibition, % at 10 µM;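 active means readout at or below -70, meaning at least 70% loss of cells showing the perinucleolar compartment, a nuclear body marking cancer cells; inconclusive means readout between -30 and a set limit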
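Compounds are pinned in duplicate onto adhered PC3M cells stably expressing GFP-tagged PTB and incubated 16 h at 37 C. Cells are then fixed, nuclei stained with Hoechst, and PNC-positive cells counted.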
LMNA splice mod – qHTS Assay for Modulators of Lamin A Splicing; hit rate 0.01% among 200,000; AID 1487, 2009; HeLa LMNA splicing GFP/RFP minigene ratio, 48 h; Potency, µM (titrated, usually from 46.1 µM), actives largely listed as inhibitors; active means well fitted inhibition curve with a large enough effect in the signal ratio, with a control signal flat, not every such curve was filed as active; inconclusive means small, poorly fitted or top-dose-only effect, or effect the other way, or a change in a side signal; the % refers to the signal ratio
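S3 HeLa cells stably expressing lamin A-EGFP splicing minigene plus DsRed2, 600 cells/well, 48 h compound exposure at 37C. Laser-scanning cytometry; analysed as GFP (500-530 nm)/RFP (575-640 nm) total intensity ratio; 0.5% DMSO vehicle.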
Hits are given with their value; – = inactive; ? = inconclusive; · = no result given; ! = repeats disagree; [ ] = another dose, or the depositor's remark. Sampled rows, rich in hits. Any-hit rate of the full collection: about 10%. Unless noted, the call rests on the fitted dose curve; in most records, active means well fitted inhibition curve with a large enough effect (not every such curve was filed as active); inconclusive means small, poorly fitted or top-dose-only effect, or another doubt; inactive means no such curve, though single readings can be large or run the other way.

SMILES	ALDH1A1 inh	HPGD inh	ALOX12 inhib	PNC assembly inh	LMNA splice mod
O=C(O)c1cc[c]([Hg][Cl])cc1	5.5µM	0.28µM	?	·	?
CN=C=O	–	–	–	·	·
C=C(CO)CC1CC(O)[C@]2(C)OC3CC4OC5C[C@]6(C)O[C@]7(C)CCC8OC9C[C@]%10(C)OC%11C(C)=CC(=O)OC%11CC%10OC9C[C@@H](C)C8OC7CC6O[C@]5(C)C/C=C\C4OC3CC2O1 (stereo partly specified)	1.4µM	·	·	·	·
Cn1cccc1/C=C1\C(=O)NC(=O)N(CCC2=CCCCC2)C1=O	?	–	–	?	–
O=C1C=C2C=C[C@@H]3C[C@@]2(O1)[C@H]1CCCCN31	–	–	–[0.00818 µM]	·	·
CNc1ccc2oc(C[C@@H]3OC4(CC[C@@H]3C)O[C@H](C(C)C(=O)c3ccc[nH]3)[C@H](C)C[C@H]4C)nc2c1C(=O)O (stereo partly specified)	?	–	–[0.00818 µM]	·	·
Cc1c(OCC(F)(F)F)ccnc1CS(=O)c1nc2ccccc2[nH]1 (stereo unspecified)	–	?	–	–	?
CCOC(=O)c1c(C)n(Cc2ccccc2)c2ccc(OCC(O)Cn3nc(C)cc3C)cc12 (stereo unspecified)	?	–	–	-80	?
CNC[C@H](O)c1ccc(OC(=O)C(C)(C)C)c(OC(=O)C(C)(C)C)c1	–	–	–	·	?
Oc1ccc(/C=N/NP(=S)(c2ccccc2)c2ccccc2)c(O)c1O	11µM	22µM	?	–	–
O=C(CNC(=O)c1cccs1)NCC(=O)OCC(=O)c1ccc([N+](=O)[O-])cc1	2.2µM	·	·	·	·
CC1(C)N([O-])[N+](=O)C1(C)Br (stereo unspecified)	11µM	32µM	–	·	·
CCc1ccccc1NC(=O)CSc1nnc([C@@H](N)Cc2c[nH]c3ccccc23)o1	?	–	–	–	–
C=CCN1C(=O)NC(=O)/C(=C/c2cc3c4c(c2)CCCN4CCC3)C1=O	0.89µM	14µM	–	?	–
O=C(CCn1c(=O)oc2ccccc21)N1CCN(C(c2ccccc2)c2ccccc2)CC1	18µM	–	–	?	?
N#CC(C#N)=Cc1cc(O)c(O)c(O)c1	28µM	?	?	·	?
CC(C)=CCCC(C)C1CC[C@@]2(C)C3=C(CC[C@@]12C)C1(C)CCC(O)C(C)(C)C1CC3 (stereo partly specified)	28µM	–	–	·	?
O=c1[nH]cc(F)c(=O)[nH]1	–	–	–	-115	?
CCOP(=S)(OCC)Oc1cc(C)oc(=O)c1	7.9µM	·	·	·	·
CN1C[C@@H](C(=O)N[C@@]2(C)O[C@]3(O)C4CCCN4C(=O)[C@@H](Cc4ccccc4)N3C2=O)C=C2c3cccc4[nH]cc(c34)C[C@@H]21 (stereo partly specified)	?	–	–	·	·
O=C(Nc1cccc(OC(=O)N2CCOCC2)c1)N1CCOCC1	–	–	–	?	–
Cc1ccc2c(c1)CC1(CN2C)C(=O)NC(=O)N(c2cc(C)ccc2C)C1=O (stereo unspecified)	1.8µM	–	–	–	–
CSCC[C@@H](N)P(C)(=O)O	–[13.5 µM]	–	–[11.4 µM]	·	·
NC(N)=Nc1ccc2[nH]c3c(c2c1)C[C@@]1(O)[C@H]2Cc4ccc(O)c5c4[C@@]1(CCN2CC1CC1)[C@H]3O5	1.6µM	3.2µM	·	·	?
O=C(CSc1ncnc2c1nnn2-c1ccc(F)cc1)NCC1CCCO1 (stereo unspecified)	–	?	–	–	–
SMILES	ALDH1A1 inh	HPGD inh	ALOX12 inhib	PNC assembly inh	LMNA splice mod
O=C1NC(=O)C(=Cc2ccc(N3CCN(C(=O)c4ccccc4)CC3)c([N+](=O)[O-])c2)C(=O)N1	11µM	·	·	·	·
C=CCN1C(=O)NC(=O)/C(=C/c2cnc(SC)nc2)C1=O	–	–	–	–	–
CCC(=NCc1cccnc1)c1c(O)n(Cc2ccccc2)c(=O)[nH]c1=O	?	16µM	–	–	–
N[C@@H](Cc1cc(I)c(O)c(I)c1)C(=O)O	11µM!	–	–	–	–
CCCc1[nH][nH]c(=O)c1C(c1ccc(Cl)cc1)C(C#N)C#N (stereo unspecified)	?	16µM	–	–	–
CCCC[N+]1(C)[C@@H]2CC(OC(=O)[C@@H](CO)c3ccccc3)C[C@H]1[C@H]1O[C@H]12 (stereo partly specified)	·	·	–	·	·
CCn1c(O)c(C(=O)CC2NCCc3ccccc32)c(=O)n(CC)c1=S (stereo unspecified)	1.3µM	–	–	–	?
CCN1C(=O)NC(=O)/C(=C/c2cc(C)n(-c3sc(C)c(C)c3C#N)c2C)C1=O	0.2µM	8.9µM	–	?	–
C=C(C=O)CC1CC(O)[C@]2(C)OC3CC4OC5C[C@]6(C)O[C@]7(C)CCC8OC9C[C@]%10(C)OC%11C(C)=CC(=O)OC%11CC%10OC9C[C@@H](C)C8OC7CC6O[C@]5(C)CC5OC5C4OC3CC2O1 (stereo partly specified)	4.5µM	·	·	·	·
O=c1[nH]c(SCc2ccccc2Cl)nc2c1CCCC2	–	2µM	–	–	?
O=c1[nH]c(=S)n(Cc2ccc(F)cc2)c(O)c1C=NCC1CCCO1 (stereo unspecified)	?	28µM	–	?	–
O=C(O)C[SH+]CC(=O)O.O=C(O)C[SH+]CC(=O)O.[Cu]	·	–	·	·	·
C=CCCC#N	3.2µM	–	–	·	·
COC(=O)[C@]1(C)CC[C@@]2(C)CC[C@@]3(C)C4=CCc5c(cc(O)c(O)c5C)[C@]4(C)CC[C@@]3(C)C2C1 (stereo partly specified)	–	28µM	–	·	?
CCBr	?	–	–	·	·
CCOc1ccc2nc(N3CCC(C(=O)N4CCC5(CC4)OCCO5)CC3)sc2c1	?	–	–	-103	?
CCCCN1C(=O)NC(=O)C2(Cc3cc(C)ccc3N(C)C2)C1=O (stereo unspecified)	10µM	–	–	?	–
COC(=O)CSc1nc2sc3c(c2c(=O)n1C1CCCCC1)CCN(C)C3	?	?	–	?	–
COC(=O)C(O)(c1ccc(NC(=S)NC(=O)c2ccc(Cl)cc2Cl)c(C)c1)C(F)(F)F (stereo unspecified)	?	?	?	–	?
Cc1ccc(NC(=O)CSc2nnc([C@@H](N)Cc3c[nH]c4ccccc34)o2)c(C)c1	25µM	?	–	–	–
C[C@@]12Cc3cnc(-c4ccccc4)nc3C[C@@H]1CC[C@@H]1[C@H]3CC[C@@](C)(O)[C@]3(C)CC[C@@H]12	?	–	–[11.4 µM]	·	·
CC(=O)C1=C(O)[C@@H]2[C@@H]3c4c[nH]c5cccc(c45)C[C@@H]3C(C)(C)N2C1=O	?	–	–	·	·
O=C(O)[C@@H]1[C@H](C(=O)O)[C@]2(Cl)C(Cl)=C(Cl)[C@@]1(Cl)C2(Cl)Cl	3.2µM	–	–[11.4 µM]	·	·
CCN1C[C@]2(C)CC[C@@H](O)[C@]34[C@@H]5CC6[C@@H](OC)C[C@@](O)([C@H]5[C@@H]6O)[C@@H](C[C@@H]23)[C@H]14	·	·	–	·	·
c1cc2cc(c1)C[n+]1ccc(c3ccccc31)NCc1ccc(cc1)CNc1cc[n+](c3ccccc13)C2	?	–	–	·	·
SMILES	ALDH1A1 inh	HPGD inh	ALOX12 inhib	PNC assembly inh	LMNA splice mod
COc1ccc(-n2c(-c3ccc(C)cc3)nc3ccccc3c2=O)cc1	7.9µM	·	·	·	·
Cc1cnc[nH]1	0.28µM	–	–	·	·
COc1cc(C=C2C(=O)NC(=O)NC2=O)ccc1OCc1ccc([N+](=O)[O-])cc1	15µM	·	·	·	–
CN(C(=O)Cc1ccc(Cl)c(Cl)c1)[C@H](CN1CCCC1)c1ccccc1	–	–	–	·	·
CCCCOc1nc2ccccc2c(=O)n1-c1ccccc1	14µM	–	–	?	?
N[C@@H](Cc1cc(O)c(O)cc1O)C(=O)O	·	·	–	·	·

High-throughput results as filed in PubChem BioAssay.
